Data taken from ChEMBL document CHEMBL3988442, “University of Dundee, Small-Polar-MMV Screening Library” (2021).
For some assays here: Results with a measured potency or affinity are listed apart.

Key:
Parameters in all cases: scale not given: direction of the effect not stated beside the values
[1] = target: Protein translocase subunit SecA (Escherichia coli (strain K12)) (UniProt P10408); test: Assay to Identify E. coli SecA ATPase Inhibitors; assay type: functional; conditions: 30 µM
[2] = target: T1, Ubiquitin-activating enzyme e1, putative (Leishmania donovani (strain BPK282A1)) (UniProt E9BSI1); test: Leishmania donovani Ubiquitin Activating Enzyme (LdE1); assay type: functional; conditions: 30 µM
T1 sequence (whole entry): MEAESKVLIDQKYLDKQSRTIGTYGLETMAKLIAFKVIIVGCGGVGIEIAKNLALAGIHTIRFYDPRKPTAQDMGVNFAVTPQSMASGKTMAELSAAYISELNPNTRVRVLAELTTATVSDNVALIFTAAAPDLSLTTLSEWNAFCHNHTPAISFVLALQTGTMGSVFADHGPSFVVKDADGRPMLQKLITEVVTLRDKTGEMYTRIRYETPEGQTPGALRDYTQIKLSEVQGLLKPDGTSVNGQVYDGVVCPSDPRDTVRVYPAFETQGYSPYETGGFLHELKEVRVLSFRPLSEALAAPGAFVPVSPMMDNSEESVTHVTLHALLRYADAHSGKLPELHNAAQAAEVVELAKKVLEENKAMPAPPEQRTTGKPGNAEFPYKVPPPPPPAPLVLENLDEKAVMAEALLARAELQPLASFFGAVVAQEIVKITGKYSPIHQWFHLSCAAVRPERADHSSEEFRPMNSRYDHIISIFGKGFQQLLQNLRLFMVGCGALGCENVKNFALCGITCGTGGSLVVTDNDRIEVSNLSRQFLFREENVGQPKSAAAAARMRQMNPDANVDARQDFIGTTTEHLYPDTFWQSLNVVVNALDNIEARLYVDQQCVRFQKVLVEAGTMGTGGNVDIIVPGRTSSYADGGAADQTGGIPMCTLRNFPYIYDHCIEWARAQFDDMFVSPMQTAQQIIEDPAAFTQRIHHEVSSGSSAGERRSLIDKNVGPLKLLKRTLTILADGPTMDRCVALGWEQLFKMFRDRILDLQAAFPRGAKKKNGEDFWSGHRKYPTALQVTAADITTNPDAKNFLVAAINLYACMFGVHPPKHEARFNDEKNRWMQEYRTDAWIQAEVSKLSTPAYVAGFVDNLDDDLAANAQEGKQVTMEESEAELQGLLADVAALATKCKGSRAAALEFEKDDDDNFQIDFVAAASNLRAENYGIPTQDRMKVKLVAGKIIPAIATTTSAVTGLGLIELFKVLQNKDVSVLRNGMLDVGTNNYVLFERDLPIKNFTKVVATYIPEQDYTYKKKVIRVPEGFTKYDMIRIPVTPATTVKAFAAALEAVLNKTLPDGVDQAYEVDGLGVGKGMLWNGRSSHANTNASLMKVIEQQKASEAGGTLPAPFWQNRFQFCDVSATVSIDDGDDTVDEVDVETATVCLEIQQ

[3] = target: AMP-activated protein kinase, AMPK (Homo sapiens) (UniProt P54646+O43741+P54619+Q9UGJ0+Q9Y478+Q13131+Q9UGI9); test: AMP-dependent Kinase enzyme assay. An in vitro enzyme assay that detects ADP turnover that is directly proportional to AMPK activity. This uses naive AMPK that is activated during the assay with MK-8722; assay type: functional; conditions: 30 µM
[4] = target: Sialic acid-binding Ig-like lectin 9 (Homo sapiens) (UniProt Q9Y336); test: Hs-Siglec9 ALPHAscreen SOP 20170721; conditions: 10 µM
[5] = test system: Trypanosoma cruzi; test: Trypanosoma cruzi phosphomannomutase and mannose-1-phosphate guanylyltransferase assay; assay type: functional; conditions: 10 µM
[6] = target: T2, Arginase-2, mitochondrial (Homo sapiens) (UniProt P78540); test: in vitro enzyme assay to detect the production of urea directly proportional to the activity of Arginase II; assay type: functional; conditions: 33.3 µM; further: in the data most compounds retested in dose-response had high values
T2 sequence (whole entry): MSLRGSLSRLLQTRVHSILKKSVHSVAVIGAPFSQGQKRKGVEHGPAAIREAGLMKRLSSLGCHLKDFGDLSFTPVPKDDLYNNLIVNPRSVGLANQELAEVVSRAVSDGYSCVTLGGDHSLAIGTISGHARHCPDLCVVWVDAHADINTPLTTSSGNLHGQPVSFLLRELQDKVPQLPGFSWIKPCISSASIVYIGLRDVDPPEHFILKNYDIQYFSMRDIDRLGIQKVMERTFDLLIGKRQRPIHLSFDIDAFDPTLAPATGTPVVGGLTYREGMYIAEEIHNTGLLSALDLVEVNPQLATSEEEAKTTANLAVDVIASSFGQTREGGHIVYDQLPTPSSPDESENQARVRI

[7] = target: T3, Proteasome subunit beta (Trypanosoma cruzi) (UniProt O96673); test: Trypanosoma cruzi proteasome chymotrypsin-like activity (TcProtChymo) assay.; further: in the data most compounds retested in dose-response had high values; assay type: functional; conditions: 9.37 µM
T3 sequence (whole entry): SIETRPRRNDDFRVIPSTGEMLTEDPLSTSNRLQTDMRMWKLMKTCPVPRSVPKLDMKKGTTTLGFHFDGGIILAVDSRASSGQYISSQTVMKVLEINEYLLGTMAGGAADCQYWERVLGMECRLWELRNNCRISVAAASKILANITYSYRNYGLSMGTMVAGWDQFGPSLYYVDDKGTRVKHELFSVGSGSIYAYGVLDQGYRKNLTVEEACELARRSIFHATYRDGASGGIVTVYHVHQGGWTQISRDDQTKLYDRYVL

[8] = organism: Homo sapiens; test: To identify inhibition of the IFN signalling (Jak-Stat) pathway via expression of an eGFP reporter gene under the control of an IFN-stimulated response element (ISRE) containing MxA promoter.; assay type: functional; conditions: 30 µM
[9] = target: T4, Tyrosyl-tRNA synthetase, putative (Trypanosoma cruzi (strain CL Brener)) (UniProt Q4DSP6); test: Trypanosoma cruzi tyrosyl tRNA synthetase (TcYRS) _High Tyrosine SOP; assay type: functional; conditions: 30 µM; further: in the data most compounds retested in dose-response had high values
T4 sequence (whole entry): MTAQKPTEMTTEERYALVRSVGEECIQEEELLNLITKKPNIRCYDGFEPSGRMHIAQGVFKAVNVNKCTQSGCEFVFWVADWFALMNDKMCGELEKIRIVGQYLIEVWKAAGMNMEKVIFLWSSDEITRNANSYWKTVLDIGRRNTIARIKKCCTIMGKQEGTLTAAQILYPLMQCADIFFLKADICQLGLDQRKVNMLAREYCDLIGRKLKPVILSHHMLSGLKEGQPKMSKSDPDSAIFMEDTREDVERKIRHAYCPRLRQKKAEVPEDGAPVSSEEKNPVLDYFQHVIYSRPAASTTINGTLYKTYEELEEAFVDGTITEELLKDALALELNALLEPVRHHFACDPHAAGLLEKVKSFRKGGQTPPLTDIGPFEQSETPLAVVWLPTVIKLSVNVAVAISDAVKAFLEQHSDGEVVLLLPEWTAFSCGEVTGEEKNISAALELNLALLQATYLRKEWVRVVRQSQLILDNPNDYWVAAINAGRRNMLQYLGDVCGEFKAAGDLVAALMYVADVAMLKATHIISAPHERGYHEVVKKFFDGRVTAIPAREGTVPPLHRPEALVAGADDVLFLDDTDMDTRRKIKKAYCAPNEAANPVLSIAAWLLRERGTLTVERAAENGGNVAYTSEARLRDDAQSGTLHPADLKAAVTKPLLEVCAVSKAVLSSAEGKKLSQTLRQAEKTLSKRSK

[10] = target: T4, Tyrosyl-tRNA synthetase, putative (Trypanosoma cruzi (strain CL Brener)); test: Trypanosoma cruzi tyrosyl tRNA synthetase (TcYRS) SOP; assay type: functional; conditions: 30 µM
[11] = target: Chromo domain-containing protein 1 (Saccharomyces cerevisiae (strain ATCC 204508 / S288c) (Baker's yeast)) (UniProt P32657); test: ScCHD-1 Enzyme Inhibition Assay; assay type: functional; conditions: 30 µM; further: in the data most compounds retested in dose-response had high values
Sequence of Chromo domain-containing protein 1 (Saccharomyces cerevisiae (strain ATCC 204508 / S288c) (Baker's yeast)) (P32657 whole entry, the tested form may be a part): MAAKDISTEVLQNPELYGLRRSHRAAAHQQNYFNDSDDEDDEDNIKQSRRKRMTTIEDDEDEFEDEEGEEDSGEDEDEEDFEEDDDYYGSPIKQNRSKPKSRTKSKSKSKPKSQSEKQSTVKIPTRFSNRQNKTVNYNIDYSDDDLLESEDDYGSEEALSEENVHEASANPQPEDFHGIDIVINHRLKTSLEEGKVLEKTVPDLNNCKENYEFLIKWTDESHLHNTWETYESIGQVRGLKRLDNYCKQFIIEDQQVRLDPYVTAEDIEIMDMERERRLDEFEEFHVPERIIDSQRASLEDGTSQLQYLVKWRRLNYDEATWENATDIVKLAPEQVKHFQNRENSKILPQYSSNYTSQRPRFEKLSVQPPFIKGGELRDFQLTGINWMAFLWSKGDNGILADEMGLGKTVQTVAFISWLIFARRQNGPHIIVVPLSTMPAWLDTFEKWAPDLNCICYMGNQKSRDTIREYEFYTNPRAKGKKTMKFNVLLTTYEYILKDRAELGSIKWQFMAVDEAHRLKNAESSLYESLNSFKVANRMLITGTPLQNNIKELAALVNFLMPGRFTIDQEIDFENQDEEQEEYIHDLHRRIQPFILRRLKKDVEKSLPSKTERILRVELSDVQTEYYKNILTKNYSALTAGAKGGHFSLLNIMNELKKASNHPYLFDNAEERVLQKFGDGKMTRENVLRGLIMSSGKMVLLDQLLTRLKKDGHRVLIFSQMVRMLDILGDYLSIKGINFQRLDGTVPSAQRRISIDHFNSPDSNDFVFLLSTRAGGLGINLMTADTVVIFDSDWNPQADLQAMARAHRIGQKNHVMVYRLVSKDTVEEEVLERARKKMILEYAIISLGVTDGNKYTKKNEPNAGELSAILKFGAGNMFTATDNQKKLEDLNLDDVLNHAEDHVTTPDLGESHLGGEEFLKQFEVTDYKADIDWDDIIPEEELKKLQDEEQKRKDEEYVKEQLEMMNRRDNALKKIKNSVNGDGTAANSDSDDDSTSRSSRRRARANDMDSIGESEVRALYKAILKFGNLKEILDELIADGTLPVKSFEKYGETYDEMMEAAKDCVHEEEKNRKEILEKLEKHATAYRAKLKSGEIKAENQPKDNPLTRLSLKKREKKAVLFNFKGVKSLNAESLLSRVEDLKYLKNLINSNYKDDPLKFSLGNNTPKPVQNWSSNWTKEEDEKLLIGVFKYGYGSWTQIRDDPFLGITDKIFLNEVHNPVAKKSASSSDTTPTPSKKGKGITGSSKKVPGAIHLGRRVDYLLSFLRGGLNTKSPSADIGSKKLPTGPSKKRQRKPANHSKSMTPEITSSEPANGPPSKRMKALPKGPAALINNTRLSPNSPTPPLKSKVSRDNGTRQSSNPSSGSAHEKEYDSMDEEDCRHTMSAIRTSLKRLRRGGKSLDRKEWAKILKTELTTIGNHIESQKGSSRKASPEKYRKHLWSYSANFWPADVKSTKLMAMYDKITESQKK

Sequence of Sialic acid-binding Ig-like lectin 9 (Homo sapiens) (Q9Y336 whole entry): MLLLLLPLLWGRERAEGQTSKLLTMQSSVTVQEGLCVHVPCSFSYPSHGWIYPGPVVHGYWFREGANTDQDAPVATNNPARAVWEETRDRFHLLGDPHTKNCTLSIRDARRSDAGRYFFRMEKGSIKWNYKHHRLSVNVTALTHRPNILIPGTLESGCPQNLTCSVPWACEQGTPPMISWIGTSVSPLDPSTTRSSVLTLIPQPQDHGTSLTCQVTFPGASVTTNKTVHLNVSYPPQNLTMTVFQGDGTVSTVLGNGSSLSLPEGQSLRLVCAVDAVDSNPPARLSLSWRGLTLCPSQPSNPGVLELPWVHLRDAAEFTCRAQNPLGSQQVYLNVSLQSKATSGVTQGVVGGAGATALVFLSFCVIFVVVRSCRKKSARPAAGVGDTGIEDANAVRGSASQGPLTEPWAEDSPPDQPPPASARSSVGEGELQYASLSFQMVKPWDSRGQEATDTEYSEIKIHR
Sequence of Protein translocase subunit SecA (Escherichia coli (strain K12)) (P10408 whole entry): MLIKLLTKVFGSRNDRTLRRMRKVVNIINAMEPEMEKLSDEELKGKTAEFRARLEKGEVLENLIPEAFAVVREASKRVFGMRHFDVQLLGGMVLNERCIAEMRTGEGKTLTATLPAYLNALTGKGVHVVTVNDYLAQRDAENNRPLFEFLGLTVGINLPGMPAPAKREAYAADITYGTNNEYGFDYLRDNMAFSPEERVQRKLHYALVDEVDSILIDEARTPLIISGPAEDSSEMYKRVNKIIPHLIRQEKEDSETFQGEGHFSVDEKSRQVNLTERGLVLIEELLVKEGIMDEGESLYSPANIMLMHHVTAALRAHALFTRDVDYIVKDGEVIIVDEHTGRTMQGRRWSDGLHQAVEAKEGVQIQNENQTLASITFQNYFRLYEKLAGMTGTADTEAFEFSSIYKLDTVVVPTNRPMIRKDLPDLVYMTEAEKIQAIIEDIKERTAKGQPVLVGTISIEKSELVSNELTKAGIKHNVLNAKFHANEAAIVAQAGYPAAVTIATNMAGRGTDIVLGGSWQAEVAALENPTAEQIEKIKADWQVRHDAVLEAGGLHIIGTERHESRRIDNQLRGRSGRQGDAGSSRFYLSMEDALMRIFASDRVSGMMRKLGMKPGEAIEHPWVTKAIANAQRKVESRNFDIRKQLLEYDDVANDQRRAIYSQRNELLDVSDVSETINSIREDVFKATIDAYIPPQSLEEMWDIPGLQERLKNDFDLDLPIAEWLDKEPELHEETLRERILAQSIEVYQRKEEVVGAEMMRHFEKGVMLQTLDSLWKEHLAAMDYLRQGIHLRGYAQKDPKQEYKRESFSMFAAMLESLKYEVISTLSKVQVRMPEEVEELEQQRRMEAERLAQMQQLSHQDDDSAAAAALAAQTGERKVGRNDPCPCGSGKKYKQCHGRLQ

Row | Compound | Percent Effect [1] [%] | Percent Effect [2] [%] | Percent Effect [3] [%] | Percent Effect [4] [%] | Percent Effect [5] [%] | Percent Effect [6] [%] | Percent Effect [7] [%] | Percent Effect [8] [%] | Percent Effect [9] [%] | Percent Effect [10] [%] | Percent Effect [11] [%]
1 | O=C1CC2(CCCCC2)CC(=O)N1CC(O)COCc1ccc(Cl)cc1 (configuration not stated) | -4.15 | -10.8 | -0.127 | -2.3 | -1.66 | -0.744 | -2.66 | 2.65 | -2.15 | -6.17 | 6.87
2 | Cc1ccc(S(=O)(=O)NC2CNC(=O)C2)cc1C (configuration not stated) | -5.32 | 8.22 | -5.53 | -8.87 | 0.588 | 1.82 | 3.9 | -1.25 | 7.53 | 12.5 | -3.53
3 | CCc1ccc(-n2c(=O)[nH]c3nc(N4CCSCC4)ncc3c2=O)cc1 | -2.14 | 21.1 | 0.234 | -5.88 | 1.85 | 5.92 | 15.8 | -2.32 | 0 | 5.2 | 45.8
4 | Cc1cc(N2CCC(N(C)C(=O)Nc3ccccc3)CC2)nc(C)n1 | -4.81 | 8.22 | 12.3 | -3.15 | -1.18 | 6.36 | 12.8 | 6.79 | 4.3 | 10 | -2.89
5 | CS(=O)(=O)N1CC[C@]2(C[C@@H](OCC3CCC3)CO2)C1 | -3.98 | 16.2 | -8.34 | 20.7 | 2.64 | 1.24 | 11.6 | -1.67 | 5.38 | 18.5 | -5.25
6 | CNC(=O)CSc1cnn(CC(=O)Nc2cccc(Cl)c2C)c(=O)c1Cl | -2.17 | 5.48 | -0.626 | 4.21 | -4.31 | 2.73 | 17.6 | 9.06 | 4.3 | 12.5 | 1.71
7 | CCC(C)[C@H](NC(=O)c1cc(Br)ccc1-n1cnnn1)C(=O)OC (some centres not stated) | -3 | -1.33 | -6.14 | -6.61 | -2.36 | -11.1 | 2.03 | -0.401 | -19.1 | -17.9 | 0.0287
8 | O=C(C1CCOCC1)N1C[C@@H]2[C@@H](C1)OCC(=O)N2CC1CC1 | -1.53 | -192 | 0.601 | -6.86 | -19.1 | 0.319 | 19.2 | -0.484 | -222 | -451 | -3.21
9 | CCCn1c(C)c(CC(=O)N(C)CCOC)c2c1CC(C)(C)CC2=O | -3.48 | 5.2 | 0.628 | 11.4 | 6.59 | -38.6 | 3 | -27.9 | 6.45 | 8.64 | -8.76
10 | Cc1cc(CNC(=O)N2CCN(c3nc(C)c(C)s3)CC2)no1 | -9.13 | 18.9 | -4.31 | 31.4 | 9.18 | 45 | 17.2 | 14 | 8.91 | 15.8 | -4.46
11 | CC(NCc1ccncc1)c1cc(F)ccc1N1CCN(C)CC1 (configuration not stated) | -1.22 | 5.41 | -10.4 | 21 | 6.16 | 15.6 | 5.58 | -10.1 | 2.15 | 11.1 | -9.91
12 | OCCn1nccc1C1CCN(CCCOc2ccc(F)cc2)CC1 | -5.89 | 0 | -3.35 | 3.53 | -0.28 | -2.88 | -3.64 | -5.47 | 9.36 | 16.1 | -0.509
13 | CN(C)c1nc2c(c(N3CCC(O)CC3)n1)CN(CC1CCNC1)CC2 (configuration not stated) | -1.69 | 10.8 | -1.59 | 10.5 | 0.193 | 0.476 | 10.9 | 2.62 | 12.2 | 19.5 | -4.09
14 | COC(=O)Cn1cccc(S(=O)(=O)N2CCC(C)CC2)c1=O | -2.33 | 20 | -5.59 | -8.73 | 2.75 | 92.1 | 14.8 | 15.8 | 2.12 | 10.3 | -10.4
15 | Cc1nc(CN2CCCC(N(C)CCc3cccs3)C2)no1 (configuration not stated) | -2.72 | 12.5 | -8.86 | 8.38 | -1.65 | 2.21 | 11.4 | 10.9 | 7.37 | 2.56 | -2.19
16 | O=C(Cc1ccccn1)N1CCN(C(=O)c2cccc3[nH]ncc23)CC1 | -1.44 | 3.8 | 15.9 | -3.99 | -0.103 | 2.8 | 5.15 | 4.63 | 5.21 | 5.06 | -0.724
17 | CNc1oc(-c2cc(S(=O)(=O)N3CCCCCC3)c(C)o2)nc1C#N | -5.54 | -9.33 | 2.78 | 2.42 | 5.5 | -3.35 | 11.3 | 8.06 | 1.06 | 10.3 | -7.07
18 | O=C(Cn1ccc2sccc2c1=O)NCc1ccc2c(c1)OCO2 | -3.35 | 5.2 | 2.53 | 0.145 | -5.62 | 4.52 | 4.53 | 1.29 | 5.29 | 11.5 | -2.27
19 | COc1cccc(CCNC(=O)CN2CCCC2c2noc(C)n2)c1 (configuration not stated) | -2.79 | 8.11 | 1.21 | -0.359 | -5.48 | 7.21 | 2.51 | 20.8 | 7.92 | 11 | -1.21
20 | Cc1nnc2n1CCN(Cc1ncc(-c3ccc(Cl)cc3)o1)C2 | -5 | -18.4 | 8.78 | 14.6 | 3.38 | 2.3 | -0.167 | 7.71 | 5.39 | 7.32 | -5.79
21 | Cc1nc[nH]c1-c1nc2cc(S(=O)(=O)N3CCCC3)ccc2n1C | -4.38 | 11 | 12.9 | 8.67 | 6.86 | 20 | 8.16 | 24.3 | 7.53 | 17.5 | -5.76
22 | Cc1nccn1C1CCCN(C(=O)C2=NN(C)C(=O)CC2)C1 (configuration not stated) | -0.962 | 18.9 | 2.88 | -10.1 | -3.68 | -4.81 | 20.9 | 23.8 | 4.43 | 6.17 | -3.99
